This passage reports displacement results from PubChem BioAssay AID1240 (Sanford-Burnham Center for Chemical Genomics, 2008).

In all, about 50,000 compounds went through this assay and about 800 (1.6%) showed an effect of 50% or more. Shown is part of a subset that was picked to be rich in strong results.

The target in the experiment is Bcl-2-like protein 10 (Homo sapiens) (UniProt Q9HD36). Briefly: TR3 peptide-Bcl-B binding displacers, biochemical primary FP assay, phenotype converters (AID 1240).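 Further: 0% = Bcl-B with tracer peptide and DMSO and 100% = tracer peptide lacking Bcl-B.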 To be noted: GST-Bcl-B / FITC-TR3 peptide fluorescence polarization; stronger effect = higher value; compound at 3.75 mg/L.
Chain of Bcl-2-like protein 10 (Homo sapiens) (Q9HD36 whole entry, looked up): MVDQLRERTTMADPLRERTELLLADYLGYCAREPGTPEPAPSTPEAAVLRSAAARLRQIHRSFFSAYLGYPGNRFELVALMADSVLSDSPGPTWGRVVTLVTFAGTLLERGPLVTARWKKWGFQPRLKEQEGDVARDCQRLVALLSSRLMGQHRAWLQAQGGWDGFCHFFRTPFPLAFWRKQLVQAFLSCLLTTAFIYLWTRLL
For the compound `CC1S/C(=N/N=C/c2ccccc2Cl)NC1=O` (stereo not given), the displacement amounted to 1.2%.
On to `O=[N+]([O-])c1ccc(COc2ccccc2/C=N/Nc2nc3ccccc3s2)cc1`, for which the displacement is -2.1%.
To `Cn1c(/C=C/c2ccc([N+](=O)[O-])cc2)nc2ccccc2c1=O` belongs 2.9%.
To `COc1ccccc1N=Cc1c(O)n(-c2ccccc2Cl)c(=O)[nH]c1=O` belongs -6.6%.
To `O=C1NC(=O)/C(=C/c2cccnc2)S1` belongs 12%; to `Cc1[nH]c(=O)c(C(=O)/C=C/c2cccs2)c2c1CCCC2`, 119%.
`CCOC(=O)C1=NNC2C(=O)N(c3ccc(C)c(C)c3)C(=O)C12` (stereo not given): the displacement turned out to be 4.5%.
To `COC(=O)c1ccc(C(=O)OC)c(NC(=O)COc2cccc(Cl)c2)c1` belongs 1.2%; to `O=C(O)c1cccc(-c2ccc(C=C3C(=O)c4ccccc4C3=O)o2)c1`, -2.7%.
The value for `Cc1cc(NCCCO)n2c(nc3ccccc32)c1C#N` was 160%; that for `CC(C)c1ccc(/C=C2\SC(=S)N(Cc3ccccc3)C2=O)cc1` was 2.6%.
The value for `COc1ccccc1/C=c1/sc2nc(-c3ccc(Cl)cc3Cl)nn2c1=O` was 7.3%; that for `O=c1oc(-c2ccco2)nc2ccc(Cl)cc12` was 13.6%; that for `C=C(C)COc1ccc2cc(-c3nc4ccccc4s3)c(=O)oc2c1` was 66.5%.
As for `N#C/C(=C/c1c[nH]c2ccccc12)C(=O)Nc1cccc(Br)c1`, the displacement is 90.7%.
To `COc1ccc(N2C(=O)C3C(c4ccccc4Cl)OC4(C(=O)c5ccccc5C4=O)C3C2=O)c(OC)c1` (stereo not given) belongs 12.5%.
To `Cc1onc(-c2ccccc2Cl)c1C(=O)NC12CC3CC(CC(C3)C1)C2` belongs 1%.
The value for `COc1ccc(C2=C/C(=C/c3ccccc3OC)C(=O)O2)cc1` was 85.1%; that for `N#C/C(=C\c1ccc(-c2ccc(Br)cc2)o1)C(N)=O` was 4.6%; that for `O=C(CSc1ccccn1)Nc1ccc(F)cc1` was -11.4%.
Turning to `CC(=O)C1=C(O)C(=O)N(c2nc3ccccc3s2)C1c1ccccc1F` (stereo not given), the displacement amounted to -8.5%.
The value for `Cc1c(O)ccc2c3c(c(=O)oc12)CCC3` was 12.3%; that for `CCOc1cc(/C=C2\SC(=S)N(Cc3ccco3)C2=O)ccc1O` was -18.8%.
The value for `O=C1CCNc2c(Cl)cc(Cl)cc21` was 88.6%; that for `Cc1cc(C=C2C(=O)NC(=S)NC2=O)c(C)n1-c1ccc(Br)cc1` was 21%.
To `O=C1OC(Nc2ncccn2)(c2ccccc2)c2ccccc21` (stereo not given) belongs -7.3%; to `COc1ccc([N+](=O)[O-])cc1-c1ccc(/C=C2\C(=O)NC(=O)N(c3cc(C)cc(C)c3)C2=O)o1`, 92.6%.
Regarding `COc1ccc(CSCC(=O)O)cc1C(=O)O`, the displacement was determined as -8.5%.
The value for `O=C1/C(=C/Nc2ccccc2NS(=O)(=O)c2ccccc2)CCc2ccccc21` was 10.4%.
The value for `CSc1nc(N)c(C#N)c(-c2ccccc2)c1C#N` was -11%; that for `COc1cc(/C=C2\N=C(c3cccc(Br)c3)OC2=O)cc(OC)c1OC` was 72.6%.
To `Cc1no[n+]([O-])c1COc1ccc(/C=C2\SC(=S)NC2=O)cc1` belongs -27.5%; to `O=C(COc1cccc2ccccc12)NCc1cccnc1`, 8.3%.
As to `CCOc1ccc(N2C(=O)S/C(=C\c3ccc(OC)cc3)C2=O)cc1`, the displacement turned out to be 13.2%.
The value for `COc1ccc(NC(=O)/C(=C\c2ccccc2OC)NC(=O)c2ccccc2OC)cc1` was 3%; that for `O=C(Cc1ccccc1)Nc1ccc(Cl)c(-c2nc3ncccc3o2)c1` was 7.3%; that for `O=c1c2c(nc3cc(-c4ccc(Cl)cc4)[nH]n13)CCS2` was 115%.
To `CC(C)CN1C(=O)c2ccc(C(=O)Nc3ccc(Br)cc3C(=O)O)cc2C1=O` belongs -12.5%; to `Clc1ccc2nc(N/N=C/c3ccc4ncccc4c3)nc(-c3ccccc3)c2c1`, -2.6%; to `COc1cc(C=C2C(=O)N(C)C(=O)N(C)C2=O)ccc1OCCOc1ccc([N+](=O)[O-])cc1`, 26.1%.
Turning to `Cn1c(O)c(N=NC(=O)c2ccccc2NC(=O)c2ccccc2)c2ccccc21`, the displacement was determined as -4%.
To `COC(=O)c1cc(-c2ccc(C)cc2)nc2ccccc12` belongs 2.1%.
To `CCN(CC)c1ccc(NC(=O)c2cncc(Br)c2)cc1` belongs 84.2%.
The value for `CCN(CC)C(=O)Cc1ccc2c3c(cccc13)CC2` was 12.7%; that for `COc1cccc(-c2nnc(-c3ccncc3)o2)c1` was 6.6%.
For the compound `COc1ccc(C2CC(=O)C3=C(C2)Nc2ccccc2NC3c2cccc3ccccc23)cc1OC` (stereo not given), the displacement was determined as 1.8%.
To `O=C(N/N=C/c1cccs1)C(=O)NC1CCCCC1` belongs 7.6%; to `CCc1ccc(NC(=O)c2cncc(Br)c2)cc1`, 15%; to `COc1cccc2cc(-c3nc(-c4ccc(Cl)c(Cl)c4)cs3)c(=O)oc12`, 0.1%.
Consider `CCCOC(=O)c1c(NC(=O)c2c(-c3ccccc3)noc2C)sc2c1CCCCC2`, for which the displacement was determined as -7.2%.
The value for `CCOC(=O)c1cnn(-c2ccccc2)c1NC(=O)c1ccccc1` was 2.4%; that for `CCOC(=O)C1=C(C)N=c2s/c(=C\c3ccc(OC)cc3)c(=O)n2C1c1ccc(Cl)cc1` (stereo not given) was 18.8%.
To `CCc1c(C)nc2ccc(C)cc2c1SCC(=O)O` belongs 9.8%; to `COc1ccc(OC)c(/C=C/C(=O)Oc2cc(C)cc(C)c2)c1`, 11.8%.
The value for `COc1ccccc1/C=C1\SC(=S)N(c2c(C)n(C)n(-c3ccccc3)c2=O)C1=O` was 1.2%; that for `O=C(Nc1cccc2ccccc12)c1cc(-c2ccco2)nc2ccccc12` was 34.2%; that for `O=C1OC(c2ccc(F)cc2)=N/C1=C\c1ccc2c(c1)OCO2` was 15.9%.
For `Cc1ccc(N2CC(C(=O)Nc3ccccc3Br)CC2=O)cc1` (stereo not given), the displacement is 11.9%.
The value for `CC1(C)c2ccccc2N(CCO)C12C=Cc1cc(Br)ccc1O2` (stereo not given) was 7.8%.
To `O=C1c2ccccc2-c2onc3ccc(N4CCCCC4)c1c23` belongs 145%; to `N/C(=N/S(=O)(=O)c1ccc(Br)cc1)c1ccccc1`, 8.5%.
To `O=C(CCN1C(=O)/C(=C/c2cccs2)SC1=S)Nc1ccccn1` belongs 126%; to `CN(C)CCOC(=O)C12CCC3CC(CC(C3)C1)C2`, 11.3%; to `C=CCN1C(=O)/C(=C\c2ccc(OCc3ccccc3)c(OCC)c2)SC1=S`, 49.5%.
`CCN(CC)c1ccc(/C=N/NS(C)(=O)=O)cc1`: the displacement was 7.3%.
The value for `COC(=O)Cn1cc(/C=C2\C(=O)NC(=O)N(c3cc(C)cc(C)c3)C2=O)c2ccccc21` was -4.6%; that for `CCOC(=O)C1=C(O)/C(=C/c2ccc(F)cc2)SC1=Nc1ccc([N+](=O)[O-])cc1` was 59.1%; that for `O=C(c1ccc(-c2ccccc2)cc1)N1CCN(Cc2ccc3c(c2)OCO3)CC1` was -1.6%.
The value for `CCC(=O)Oc1cc2oc(=O)c(CC)c(C)c2cc1CC` was 10.1%; that for `COc1ccc(C2=C/C(=C\c3ccc4c(c3)OCO4)C(=O)O2)cc1` was 117%.
With `CC(=O)NC1=NC(=O)/C(=C\c2ccccc2F)S1`, the displacement was 107%.
For `COC(=O)C1=C(C)N=c2s/c(=C/c3ccc(F)cc3)c(=O)n2C1c1ccc(OC)cc1` (stereo not given), the displacement is 5.7%.
The value for `Nc1nonc1-c1ncc(-c2ccc(Br)cc2)nn1` was 30.1%; that for `Cc1ccc(N2C(=O)NC(=O)/C(=C/c3cccc(Cl)c3)C2=O)cc1` was -8.8%.
To `COc1ccc(N2C(=O)/C(=C/c3ccc(-c4ccccc4[N+](=O)[O-])o3)SC2=S)cc1` belongs 11.9%; to `O=C1/C(=C/c2ccc(-c3ccccc3[N+](=O)[O-])o2)SC(=S)N1c1cccc(C(F)(F)F)c1`, -3%; to `O=C(COc1ccc(Cl)cc1)Nc1ccc2oc(-c3ccccc3)nc2c1`, -6.4%.
To `COc1ccc(CN=Cc2c(O)n(-c3cccc(Cl)c3)c(=O)[nH]c2=O)cc1` belongs 81.4%; to `C=CCOc1ccc(/C=c2/sc3n(c2=O)C(c2ccc(OC)c(OC)c2)C(C(=O)OC)=C(C)N=3)cc1` (stereo not given), 106%; to `Cc1ccc(/C=C/C(=O)Nc2ccc(C)c([N+](=O)[O-])c2)o1`, 62%.
For the compound `O=C1C(=O)N(c2nncs2)C(c2ccc(F)cc2)/C1=C(\O)c1ccccc1` (stereo not given), the displacement worked out at 13.6%.
The value for `O=c1c2c(nc3cc(-c4cccc(F)c4)[nH]n13)CCS2` was 9.2%.
To `Cc1ccc(-c2nc(N/N=C/c3ccccc3)c3ccccc3n2)cc1` belongs 6.7%; to `OCCNCCOc1cccc(Cl)c1Cl`, 2.8%; to `CCOc1cc(/C=C2\SC(=S)N(CCOC)C2=O)ccc1O`, 89.2%.
To `CC(C)(C)c1ccc(OCC(O)CS(=O)(=O)Cc2ccc(Cl)cc2)cc1` (stereo not given) belongs 8.5%.
For `CC(=O)N(c1ccc(Br)cc1)C1SC(=O)N(c2cccc(C)c2)C1=O` (stereo not given), the displacement was -0.5%.
To `O=C(Nc1cccc(-c2nc3ccccc3s2)c1)c1ccc(-c2ccc([N+](=O)[O-])cc2)o1` belongs 70%; to `Fc1ccc(-c2noc(-c3ccc(Cl)cc3)n2)cc1`, -6.4%.
To `COC(C(=O)NNC(=O)c1cccc(Cl)c1)c1ccccc1` (stereo not given) belongs -5.9%; to `COc1ccc(-c2nc(=S)c3c(n2Cc2ccccc2)CCCC3)cc1`, 10.1%; to `O=C1NC(=O)N(c2ccccc2)C(=O)/C1=C\c1ccc(-c2ccc([N+](=O)[O-])cc2Cl)o1`, 11.5%.
To `COc1ccc(N2C(=O)/C(=C\c3ccc(OC)cc3OC)N=C2c2ccccc2)cc1` belongs 192%.
Take `CCCCCCCNc1ccc(NC(=O)c2ccccc2)c2c1C(=O)c1ccccc1C2=O`: the displacement was 1.5%.
Take `COc1ccc(Br)cc1C(=O)Nc1ccc(-c2nc3ccccc3o2)cc1`: the displacement was 134%.
The value for `O=C(NCc1cccs1)c1sc2cc(F)ccc2c1Cl` was -3.8%; that for `CCCC(C)NC(=O)c1ccc(Cl)c([N+](=O)[O-])c1` (stereo not given) was -0.1%.
The value for `COc1cc(/C=C2\SC(=S)NC2=O)ccc1Oc1ccc([N+](=O)[O-])cn1` was 20.6%; that for `CCOc1ccc(N2COc3ccc4ccccc4c3C2)cc1` was 9.1%.
The value for `CCOC(=O)NC(NC(=O)OCC)c1cccc([N+](=O)[O-])c1` was -5.1%; that for `CC(C)COc1ccc(C(=O)Nc2ccc(Cl)cc2)cc1` was 13.1%.
As for `CCOC(=O)C1=C(O)CSC1=Nc1ccc([N+](=O)[O-])cc1`, the displacement was found to be 112%.
The value for `O=C(/C=C/Nc1ccccc1F)c1ccccc1` was 8.2%; that for `C#CCn1cc(/C=C2\C(=O)NC(=O)N(c3ccc(Cl)cc3)C2=O)c2ccccc21` was 37.5%; that for `COc1ccc(OC)c(N=Cc2c(O)n(-c3ccccc3Cl)c(=O)[nH]c2=O)c1` was 98.7%.
